{"source": "PubChem BioAssay (Tox21)", "note": "Results filed as inconclusive are left out. Unmarked numbers belong to inactive results. The call rests on the fitted dose curve; in most records, active means well fitted inhibition curve with a large enough effect in the signal ratio in the repeat runs, with a control signal flat; inconclusive means weak or mixed curves, or effect the other way; inactive means flat fitted curve, though single readings scatter; the % refers to the signal ratio. On the % scale 0 is the no-effect control and ±100 the full control effect."}
{"target": "D(2) dopamine receptor (Homo sapiens) (UniProt P14416)", "sequence (P14416 whole entry, looked up)": "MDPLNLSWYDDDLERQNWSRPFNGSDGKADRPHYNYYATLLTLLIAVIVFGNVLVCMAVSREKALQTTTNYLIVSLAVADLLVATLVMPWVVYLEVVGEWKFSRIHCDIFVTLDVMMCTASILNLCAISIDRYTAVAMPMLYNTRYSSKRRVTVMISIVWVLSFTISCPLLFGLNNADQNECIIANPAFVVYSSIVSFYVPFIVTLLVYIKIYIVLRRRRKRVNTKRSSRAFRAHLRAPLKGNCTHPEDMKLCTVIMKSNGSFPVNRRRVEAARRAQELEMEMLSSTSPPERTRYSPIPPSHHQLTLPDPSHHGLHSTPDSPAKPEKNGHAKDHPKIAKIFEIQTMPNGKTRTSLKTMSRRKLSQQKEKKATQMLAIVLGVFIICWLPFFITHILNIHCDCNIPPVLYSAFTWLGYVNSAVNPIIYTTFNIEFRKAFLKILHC", "assay": "Dopamine D2 receptor (DRD2) small molecule antagonists, cell-based qHTS assay (AID 1963595)", "conditions": "HEK293-DRD2 cAMP HTRF antagonist mode; series mostly up to 92.4 µM; activity change, negative = inhibition: at the top concentration", "method_in_brief": "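Cells were plated and grown for 24 h at 37 °C. Ro20-1724 (0.1 mM final) went in first, then compound for 10 min. NKH477 (200 nM) with quinpirole (12 nM) followed for 30 min at RT, then HTRF detection reagents for 1 h.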"}
{"smiles": "CC(C)NCCCC1(C(N)=O)c2ccccc2-c2ccccc21", "activity change, negative = inhibition": "-0.151% [at 42.5 µM]"}
{"smiles": "CC(C(=O)O)c1cccc(Oc2ccccc2)c1", "note": "(centres undefined)", "activity change, negative = inhibition": "0% [at 42.5 µM]"}
{"smiles": "CC(C)=CCC[C@@](C)(O)[C@H]1CC=C(C)CC1", "activity change, negative = inhibition": "-1.52% [at 42.5 µM]"}
{"smiles": "O=C(O)C[C@H](O)C[C@H](O)/C=C/c1c(C2CC2)nc2ccccc2c1-c1ccc(F)cc1", "activity change, negative = inhibition": "4% [at 18.9 µM]"}
{"smiles": "O=P(O)(O)OCC(O)CO", "note": "(centres undefined)", "activity change, negative = inhibition": "1.56% [at 42.5 µM]"}
{"smiles": "COC(=O)[C@H]1[C@H]2C[C@@H]3c4[nH]c5cc(OC)ccc5c4CCN3C[C@H]2C[C@@H](OC(=O)COc2ccc(OC)cc2)[C@@H]1OC", "activity change, negative = inhibition": "4.38% [at 42.5 µM]"}
{"smiles": "Cc1ccc2c(Cl)cc(Cl)c(O)c2n1", "activity change, negative = inhibition": "-4.86% [at 42.5 µM]"}
{"smiles": "CCC(=O)OC(=O)CC", "activity change, negative = inhibition": "-2.27%"}
{"smiles": "O=C1c2ccccc2C(=O)N1CO", "activity change, negative = inhibition": "-12.9%"}
{"smiles": "C[N+]12CCC(CC1)C(OC(=O)C(O)(c1ccccc1)c1ccccc1)C2", "note": "(centres undefined)", "activity change, negative = inhibition": "-3.96% [at 42.5 µM]"}
{"smiles": "Cc1cccc([N+](=O)[O-])c1C(=O)O", "activity change, negative = inhibition": "-0.533%"}
{"smiles": "C[N+]1(CC2COC(c3ccccc3)(c3ccccc3)O2)CCCCC1", "note": "(centres undefined)", "activity change, negative = inhibition": "7.28% [at 18.9 µM]"}
{"smiles": "Cc1ncc(CO)c(C=O)c1O", "activity change, negative = inhibition": "7.68% [at 42.5 µM]"}
{"smiles": "CC(C)c1ccc(C#N)cc1", "activity change, negative = inhibition": "-10.3%"}
{"smiles": "CN(C)CCN1CCOCC1", "activity change, negative = inhibition": "-6.86%"}
{"smiles": "CCOC(=O)[C@H](C)O", "activity change, negative = inhibition": "6.97%"}
{"smiles": "O=C(Nc1ccccc1)Nc1ccccc1", "activity change, negative = inhibition": "5.53%"}
{"smiles": "O=C(O)c1ccc[n+]([O-])c1", "activity change, negative = inhibition": "-1.82% [at 42.5 µM]"}
{"smiles": "NC(Cc1ccc(Cl)cc1)C(=O)O", "note": "(centres undefined)", "activity change, negative = inhibition": "0.383% [at 0.348 µM]"}
{"smiles": "CCCCCCCCCCc1ccccc1", "activity change, negative = inhibition": "4.02%"}
{"smiles": "NC1CCN(c2nc3c(cc2F)c(=O)c(C(=O)O)cn3-c2ccc(F)cc2F)C1", "note": "(centres undefined)", "activity change, negative = inhibition": "1.45% [at 42.5 µM]"}
{"smiles": "CO[C@@H]1[C@H](OC(=O)/C=C/C=C/C=C/C=C/C(=O)O)CC[C@]2(CO2)[C@H]1[C@@]1(C)O[C@@H]1CC=C(C)C", "activity change, negative = inhibition": "0.481%"}
{"smiles": "CN1C(=O)OC(C)(C)C1=O", "activity change, negative = inhibition": "6.24%"}
{"smiles": "FC(F)(F)c1ccc(Cl)cc1Cl", "activity change, negative = inhibition": "-3.54%"}
{"smiles": "Cn1c(=O)[nH]c2ncn(C)c2c1=O", "activity change, negative = inhibition": "-0.299%"}
{"smiles": "CC(C)(C)C1=CC(=O)C(C(C)(C)C)=CC1=O", "activity change, negative = inhibition": "-4.36% [at 42.5 µM]"}
{"smiles": "Cc1c(C(=O)NCCO)[n+](=O)c2ccccc2n1[O-]", "activity change, negative = inhibition": "0.336% [at 42.5 µM]"}
{"smiles": "C=CC(C)(CCC=C(C)C)OC(=O)C(C)C", "note": "(centres undefined)", "activity change, negative = inhibition": "-8.74%"}
{"smiles": "CN1Cc2cc(C(=O)N3CCC(C4CCNCC4)CC3)ccc2N[C@@H](CC(=O)O)C1=O", "activity change, negative = inhibition": "-2.72% [at 42.5 µM]"}
{"smiles": "[O-][n+]1cccc(CO)c1", "activity change, negative = inhibition": "2.75% [at 42.5 µM]"}
{"smiles": "Cc1cc(C(=O)O)ccc1[N+](=O)[O-]", "activity change, negative = inhibition": "-8.09%"}
{"smiles": "CC(C)=CCC/C(C)=C/C=N/O", "activity change, negative = inhibition": "-1.82%"}
{"smiles": "CC(=O)c1c(C)cc(C(C)(C)C)cc1C", "activity change, negative = inhibition": "-16.7%"}
{"smiles": "O=S1(=O)c2cccc3cccc(c23)N1CCCN1CCN(c2ccc(F)cc2)CC1", "activity change, negative = inhibition": "-0.111% [at 42.5 µM]"}
